Measured values published in ChEMBL document CHEMBL3988442, “University of Dundee, Small-Polar-MMV Screening Library” (2021).

Target: AMP-activated protein kinase, AMPK (Homo sapiens) (UniProt P54646+O43741+P54619+Q9UGJ0+Q9Y478+Q13131+Q9UGI9)
Experiment: AMP-dependent Kinase enzyme assay. An in vitro enzyme assay that detects ADP turnover that is directly proportional to AMPK activity. This uses naive AMPK that is activated during the assay with MK-8722
Type: functional
Set-up: scale not given: direction of the effect not stated beside the values
Details: 30 µM

Compound	Percent Effect [%]
CN(CCc1ccccn1)C(=O)Cn1cc(-c2ccccc2)nn1	-0.117
O=C(NCCn1ccnc1-c1cc2n(n1)CCCNC2)c1ccncc1	0.773
CCN(Cc1ccc(N(C)C)cc1)S(=O)(=O)c1cc(Br)ccc1OC	-8.72
COc1ccc(C2CCN(S(=O)(=O)CCCC#N)CC2)cc1	-2.21
COc1ccccc1OC(C)CNC(=O)c1cnc[nH]1 (stereo unspecified)	0.827
COc1ccc(OCCNC(=O)CN(C)Cc2nnc(C)n2C)cc1	7.86
COC(=O)c1sc(C(NC(=O)c2ccccc2)C2CC2)nc1C (stereo unspecified)	-2.15
Cc1ccc(C2(O)CCN(C(=O)Cn3cc(C)c(=O)[nH]c3=O)CC2)nc1	7.31
Cc1c(CN2Cc3nccn3CC2c2ccccc2)cnn1C (stereo unspecified)	7.11
CC(C)Cn1cc(NC(=O)c2cccc(N(C)C)c2)cn1	1.9
CC(=O)N1CCC(NC(=O)CN2CCCc3c(C)ccc(F)c32)CC1	5.92
N#Cc1cccc(N2CCCC(CO)(CCOc3ccccc3)C2)n1 (stereo unspecified)	3.31
Cc1cc(C(=O)NCCN2CCCCCC2)nn1C(C)(C)C	4.2
CCCC1COCCN1Cc1ccc(C(=O)O)cc1 (stereo unspecified)	-3.74
CCC(C(=O)NCCc1coc(-c2ccc(C)cc2)n1)N(C)C (stereo unspecified)	6.54
CCc1oc(C(=O)NCCSc2ncn[nH]2)cc1CN1CCCC1	1.9
Cc1nnc(CN(Cc2cccc3c2OCO3)CC2CCCO2)n1C (stereo unspecified)	-6.12
Cc1occc1C(=O)Nc1cccc(C(=O)OCC2CCCN2)c1 (stereo unspecified)	-5.07
Cc1cc(C(F)(F)F)nc(CNC(=O)CCn2cccn2)n1	12.2

Compound	Percent Effect [%]
O=C(Nc1ccc(I)cc1C(=O)NCCN1CCOCC1)c1ccco1	12.6
c1csc(CN(Cc2ccsc2)CC2CCCO2)n1 (stereo unspecified)	5.59
Cc1c(F)cccc1S(=O)(=O)N(C)CC(C)O (stereo unspecified)	1.59
CC(C)[C@@H]1CN(C(=O)CN(C)Cc2ccc(F)cc2)C[C@H]1C(=O)O	0.85
CCSc1cc(C(=O)N(Cc2cnn(C)c2)C(C)C)ccn1	1.44
Cn1ccc(C(=O)N2CCCC2c2cc[nH]n2)n1 (stereo unspecified)	4.63
Cc1noc(C)c1C(=O)N(C)C(C)c1cccnc1 (stereo unspecified)	-4.48
CN(C)S(=O)(=O)N1CCOC(c2cccc(-c3cncnc3)n2)C1 (stereo unspecified)	9.99
CN(C)c1ncccc1N(C)C(=O)Cn1cc(-c2ccccc2)nn1	-17.2
CC(OCC1CC1)C(=O)Nc1ccn(Cc2ccccc2)n1 (stereo unspecified)	2.88
CC(=O)NC1CCCN(c2nc3ccccc3cc2CO)C1 (stereo unspecified)	3.71
Cc1nc(CN2CCCC2Cn2cccn2)nc2ccccc12 (stereo unspecified)	-8.75
COCCN(Cc1sccc1C)C(=O)COc1cccnc1	-3.19
CSc1nsc(NC(=O)N(C)Cc2ccc3c(c2)OCO3)n1	0.417
Cc1ccc(-n2cc(C(=O)NCc3nnc4n3CCCCC4)nn2)cc1	5.45
Cc1ccc(C(C)N(C)C(=O)c2ccc(=O)n(C)c2)s1 (stereo unspecified)	3.36
Cc1cccnc1NC(=O)c1ccc(F)c(S(=O)(=O)N2CCC2)c1	-5.84
Cn1cc(CN2CCS(=O)(=O)C(C)(C)C2)cn1	5.13
CCCC(C#N)NC(=O)c1sccc1CC (stereo unspecified)	6.7

Compound	Percent Effect [%]
CCS(=O)(=O)N1Cc2ccccc2CC1C(=O)OCc1cc(C)no1 (stereo unspecified)	5.87
c1ccc2c(NC3CCc4ncnn4C3)ncnc2c1 (stereo unspecified)	2.92
COCCCC1(CO)CCCN(C(=O)c2cnc(C3CC3)nc2)C1 (stereo unspecified)	2.98
O=C(CNc1ccc(OCC2CCOCC2)cc1)NCc1ccco1	0.773
CN1CCCC1CCNC(=O)c1ccccc1-n1cnc(CN)c1 (stereo unspecified)	7.02
CCc1nc(C)c(CC(=O)N2CCC3(CC2)OCCCC3OC)c(=O)[nH]1 (stereo unspecified)	-123
COc1c(F)cc(-c2cccc3c2OC(CN)C3)cc1F (stereo unspecified)	-4.2
CC(C(=O)NCc1ccc2c(c1)OCCO2)n1cncn1 (stereo unspecified)	-8.38
Cc1ccc(C(=O)NCCC2CCN(C)CC2)cc1N(C)S(C)(=O)=O	-4.15
O=C(CNc1ccc(OC2CCOC2)cc1)NCc1ccco1 (stereo unspecified)	7.98
CN(CCO)Cc1cc(Cl)ccc1OCC(O)CN1CCCCCC1 (stereo unspecified)	0.752
Cc1nc2cc(-c3nccn3C)nn2c(N2CCCC2)c1C	16.5
O=C1NCCCCC1NC(=O)N1CCCc2cc(F)ccc21 (stereo unspecified)	6.88
CC(NCC(=O)N1CCc2sccc2C1)c1ccccc1F (stereo unspecified)	10.8
Fc1ccccc1OC1CCN(CCn2cc3ccccc3n2)CC1	6.19
CN(C)Cc1cccc(-c2cccnc2C(=O)NCc2cn(C)cn2)c1	23.4
CCOC(=O)C1(NC(=O)CCNc2cc(C)ccc2OC)CCCCC1	6.8
Cc1nsc(N2CCCN(C(=O)CCc3ccsc3)CC2)n1	-4.46
